The results in this text go back to PubChem BioAssay AID488966 (Southern Research Specialized Biocontainment Screening …, 2010).

The term inhibition denotes the relative decrease from the control value, in per cent.

Structures are written as SMILES. Values joined by “and” are separate entries in the source; they are usually repeats but may differ in a detail not shown here. Identical values can stand only once. About 55 (0.02%) of roughly 340,000 compounds were called active. A selection follows. Potency and affinity values are given separately. Unmarked numbers belong to inactive results.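 The calls were made as follows: active = phage lysis inhibition, versus mean bacterial control, above a set limit; inconclusive = no clear call, values can overlap the other calls; inactive = the rest.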

The assay can be described thus: inhibition of K1F phage lysis, E. coli UTI89, bacterial capsule biogenesis inhibitors, alamar blue (AID 488966).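 Also: capsule biogenesis inhibitors block K1F phage lysis so surviving cells raise fluorescence; higher fluorescence means more inhibition of phage lysis.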 Particulars: 2 h; inhibition: at 100 µM, active compounds read high unless noted; series mostly up to 300 µM. Background: Resazurin is reduced to fluorescent resorufin, in cell work by metabolically active cells.
With `CC(C)OCCCNC(=O)c1cc(-c2cccs2)nc2ccccc12`, the inhibition is 0.22%. For `CC1(C(=O)O)CCC(C(=O)Nc2ccccc2)C1(C)C` (stereo unspecified), the inhibition was 0.32%. The same measure for `COc1ccc(NC(=O)C2CCC(C)(C(=O)O)C2(C)C)cc1` (stereo unspecified): “inactive”; for `CC(=O)c1ccccc1OCCCOc1cccc2cccnc12`: 0.48%; for `O=C(Nc1ccc(F)cc1)c1ccc2ncsc2c1`: 0.29%. For `O=C(Nc1ccc(Br)cc1)c1ccc2ncsc2c1` the value was “inactive”; for `O=C(O)c1cc(-c2ccccc2)nn1CC1CC(c2cccnc2)=NO1` (stereo unspecified), 1.3%. As to `O=C(NCc1ccccc1)C1CCCN(S(=O)(=O)c2ccc(Br)cc2)C1` (stereo unspecified), the inhibition was 1.64% [at 50 µM, active compounds read high]. On to `CC(C)(C)c1ccc(OCC(O)CN(CCO)CC(O)Cn2ccc3ccccc32)cc1` (stereo unspecified), for which the inhibition is 0.2%. The same measure for `CC1(c2ccccc2)NC(=O)N(NC(=O)CSc2n[nH]c(N)n2)C1=O` (stereo unspecified): 0.72%; for `COc1ccc(S(=O)(=O)N2CCN(c3ccccc3OC)CC2)cc1`: 0.03%; for `Cc1ccc(C)c(NC(=O)COC(=O)CCc2ccc(S(=O)(=O)N3CCOCC3)cc2)c1`: -0.17%. The same measure for `CC(=O)Nc1cccc(-c2nnc(SCC(=O)N3CCCCC3)n2C)c1`: 0.94%; for `Cc1cc(C)c(NC(=O)COc2nncc3ccccc23)c(C)c1`: -1.44%; for `CC(C)NC(=O)COc1cccc2ccccc12`: 1.21%. As to `COc1ccccc1OCC(O)CN1CCN(CC(=O)Nc2c(C)cccc2C)CC1` (stereo unspecified), the inhibition was 3.11% and 2.01%. For `Cc1ccc(NC(=O)CCC(=O)NNC(=O)COc2cccc3ccccc23)c(C)c1` the value was -0.27%; for `CC(CCc1ccccc1)NC(=O)CN1CCOc2ccccc21` (stereo unspecified), 0.85%. Turning to `CSc1ccc(CN(C)CC(=O)Nc2ccc(NC(C)=O)cc2)cc1`, the inhibition is -0.1%. The same measure for `COc1ccc(-c2nc(NCCCN(C)C)c3ccccc3n2)cc1`: 5.55%. For `CCN(CC)CCCNc1nc(-c2ccccc2)nc2ccccc12` the value was 0.145% [at 50 µM, active compounds read high]; for `O=C(O)CCCC(=O)Nc1cccc(C(=O)Nc2ccccc2C(=O)O)c1`, 1.41%.

Turning to `O=C1c2cccc(NCCCNCCO)c2C(=O)c2cccc(NCCCNCCO)c21`, the inhibition entry is “inactive”.

In the case of `O=C1c2ccccc2C(=O)c2c(Nc3ccc(CCO)cc3)ccc(O)c21`, the inhibition is -1.03% [at 50 µM, active compounds read high].

As for `N=C(N)SCCc1cnc[nH]1`, the inhibition was 1.68%.

For the compound `Cc1cccc(CSC(=N)N)c1`, the inhibition is 7.29%. The same measure for `Cc1c(N(C(=O)Nc2ccccc2)C2=NCC(C)S2)c(=O)n(-c2ccccc2)n1C` (stereo unspecified): 0.11%; for `CCc1cc2cc(C)cc(C)c2nc1SCC(=O)Nc1cc(C)on1`: 0.23%. The same measure for `O=C(O)CCC(=NNC(=O)c1cccc(S(=O)(=O)N2CCCCC2)c1)c1ccccc1`: 0.71% [at 50 µM, active compounds read high]; for `Cc1nn(CC(=O)Nc2ccc(N3CCOCC3)cc2)c(C)c1Br`: -0.525% [at 50 µM, active compounds read high]. The same measure for `Cc1cc(N(C)/N=C/c2ccccc2O)nc(-c2ccccc2O)n1`: -1.22%; for `O=C(NCc1cc([N+](=O)[O-])ccc1O)c1cccnc1Sc1ccc(Cl)cc1`: 7.97%; for `C/C(=N\NC(=O)C(O)c1ccccc1)c1ccc(Cl)cc1` (stereo unspecified): 0%. For `COc1ccc(C[C@@H]2CN3C(=NC[C@@H]3Cc3ccc(O)cc3)N2C[C@H](C)NC(=O)CCC2CCCCC2)cc1`, the inhibition was 0.18%.

For the compound `COc1ccc(NS(=O)(=O)c2cccc(C(=O)NCCCN3CCOCC3)c2)cc1`, the inhibition is 1% [at 50 µM, active compounds read high]. For `CCOC(=O)C1(Cc2ccc(Cl)cc2)CCN(C(C)Cc2ccc(O)c(OC)c2)CC1` (stereo unspecified) the value was 0.5%; for `CCN(CC)c1ccc(C(=O)Nc2cccc(F)c2)cc1`, 2.12%.

Turning to `O=c1c(Cl)c(NS(=O)(=O)c2ccccc2)cnn1-c1ccccc1`, the inhibition is 0.1%. For `O=C1CCc2cc(NS(=O)(=O)c3ccc(Cl)cc3)cc3c2N1CC3` the value was -0.37% [at 50 µM, active compounds read high]; for `CS(=O)(=O)N(CC(=O)NN=C1CCCCCC1)c1ccc(Oc2ccccc2)cc1`, 0.37%; for `COC(=O)c1sccc1NC(=O)Nc1cccc(Cl)c1Cl`, 0.2%.

For `CCOc1ccc(NC(=S)N2CCCC2)cc1`, the inhibition was 0.16%. The same measure for `CCN1C(=O)N[C@@H](c2cccc(C(F)(F)F)c2)[C@@H](C(=O)OC)[C@H]1C`: 0.13%; for `COc1ccc(CNC(=O)CN2C(=O)CSc3ccc(S(=O)(=O)N4CCCCC4)cc32)cc1`: 0.13%. The same measure for `COc1ccc(NC(=O)Nc2cc(C(C)(C)C)on2)cc1OC`: 1.47% [at 50 µM, active compounds read high]. For `CCOc1ccc(S(=O)(=O)NCc2cccnc2)cc1C`, the inhibition is 0.14%. The same measure for `COc1cc(C2C(C#N)=C(N)Oc3n[nH]c(-c4ccncc4)c32)cc(OC)c1OC` (stereo unspecified): 1.19%; for `CCn1ncc(C2=NOC(C(=O)Nc3cccc(C(C)=O)c3)C2)c1C` (stereo unspecified): 4.79%. For `O=C(Nc1ccc(Cl)c(S(=O)(=O)N2CCOCC2)c1)[C@@H]1CCCN1C(=O)c1cccs1` the value was 0.43% [at 50 µM, active compounds read high]; for `Cc1cccc(NC(=O)Nc2ccncc2)c1`, 3.48%; for `O=C(NCc1ccccc1Cl)c1cc([N+](=O)[O-])ccc1Cl`, 0.11%.

Take `O=C(Cn1cnc(S(=O)(=O)N2CCCC2)c1)Nc1ccccc1`: the inhibition was 0.25%. As to `O=c1[nH]c2ccccc2c2ccc(Cl)cc12`, the inhibition was -0.77%. For the compound `C=CCN1C(=O)CN=C1Nc1cc(C)cc(C)c1`, the inhibition is -1.02%. As for `CSc1nnc(-c2cccn(Cc3cccc(Cl)c3)c2=O)o1`, the inhibition was 0.19%. Take `CCC(OC(=O)c1nsc(Cl)c1Cl)C(=O)NCCOC` (stereo unspecified): the inhibition is -0.07%. For `O=C(Nc1cc2c3c(c1)CC(=O)N3CCC2)c1c(F)cccc1F` the value was 1.43% [at 50 µM, active compounds read high]; for `CC(C)Nc1nc(SCC(=O)Nc2ccccc2)nc(N2CCOCC2)n1`, -0.955% [at 50 µM, active compounds read high]. The same measure for `COc1cccc(C2C3=C(CC(C)(C)CC3=O)Nc3cc4c(cc32)OCO4)c1` (stereo unspecified): 2.26%. For `COc1ccccc1NC(=O)CN1C(=O)C(C)Oc2ccccc21` (stereo unspecified) the value was -1.62%; for `O=C(Oc1coc(CSc2nnc(NC(=O)C3CC3)s2)cc1=O)c1ccccc1`, 4.85%. In the case of `COc1ccc(CCNC(=O)C23CCC(C)(C(=O)O2)C3(C)C)cc1OC` (stereo unspecified), the inhibition is 1.58% [at 50 µM, active compounds read high].

As for `CCN(CC)c1ccc(NC(=O)c2ccc3c(c2)OCO3)cc1`, the inhibition is 2.01%. The same measure for `COc1ccc(C(=O)N2CCN(C)C(C)C2)cc1OC1CCN(C(C)=O)CC1` (stereo unspecified): -0.02%; for `CC(=O)Nc1ccc(Nc2ccc(S(=O)(=O)C(F)(F)F)cc2[N+](=O)[O-])cc1`: -2.27%; for `COc1ccccc1C(=O)NCCC(=O)NC1CCCCCC1`: 0.81% [at 50 µM, active compounds read high]. The same measure for `CC(=O)NN=C1CCC(c2ccccc2)CC1` (stereo unspecified): 4.73%; for `CCCOc1ccc(C(=O)O)cc1`: -0.2%; for `CCCCS(=O)CC(COC)OC(=O)c1ccccc1` (stereo unspecified): 0.21%.

As for `c1ccc(C(c2nnnn2C2CCCCC2)N2CCc3ccccc3C2)nc1` (stereo unspecified), the inhibition is 6.52%.

With `COc1ccc2[nH]c3c(c2c1)CCN1C(=O)N([C@@H](C)C(=O)NCc2ccc(F)cc2)C(=O)[C@]31C`, the inhibition is 1.55%.

Turning to `COc1cc(C2NC(=S)NC3=C2CCc2ccccc23)cc(OC)c1OC` (stereo unspecified), the inhibition is 0.64% [at 50 µM, active compounds read high]. For `Cc1nc(N2CCN(C(=O)c3ccco3)CC2)c2oc3ccccc3c2n1` the value was 1.22%. Regarding `CCOc1cc(C2NC(=O)c3ccccc3O2)ccc1OC(C)C` (stereo unspecified), the inhibition is 2.06%. Regarding `Cc1noc(/C=C/c2ccccn2)c1[N+](=O)[O-]`, the inhibition is 0.12%. The same measure for `O=C(NN=Cc1ccccc1O)C(O)(c1ccccc1)c1ccccc1`: -1.49%.

For `Cc1cccc2c1nc(-c1ccccc1)n1nnnc21`, the inhibition was -2.7%.

On to `Cc1ccn2cc(-c3cccc(S(=O)(=O)N4CCCCC4)c3)nc2c1`, for which the inhibition is -0.04%. The same measure for `CN(C)CCN(C(=O)c1ccc2c(c1)OCCO2)c1nc2ccc(Cl)cc2s1`: 3.17% [at 50 µM, active compounds read high]; for `Cc1cccc(NC(=O)/C(C#N)=C/c2ccc(Cl)cc2)n1`: 0%. Regarding `COc1ccc(N2C(=O)C(CC(=O)Nc3ccccc3)N(Cc3cccs3)C2=O)cc1` (stereo unspecified), the inhibition was -4.46%.

On to `Cc1ccc(NC(=O)CN(C)C(=O)COc2ncnc3ccc(Br)cc23)cc1`, for which the inhibition was 0.5% [at 50 µM, active compounds read high]. The same measure for `COc1ccccc1OCC(=O)NNC(=O)c1cccs1`: 5.22%.

As for `C[C@H](NC(=O)c1nc[nH]c1C(=O)N[C@@H](CCCCNC(=O)OC(C)(C)C)C(=O)OC(C)(C)C)c1ccccc1`, the inhibition is 2.05%. As to `CCOC(=O)C1CCN(C(=O)CN(c2ccc3c(c2)OCO3)S(C)(=O)=O)CC1`, the inhibition is 0.52%. The same measure for `COc1ccc(C(C)(C)C)cc1S(=O)(=O)N1CCN(C)CC1`: 0.43%.
